14 compounds from PubChem BioAssay (NCI) can be followed below.

Structures are written as SMILES. This is part of a sample that, as a whole, favours compounds with a hit. Of some 83,000 tested, about 20% had one in any assay.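 A percent growth of 40 corresponds to 60% growth inhibition; 0 means no net growth; -100 means all cells died. Active threshold: below 10.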 Unmarked numbers belong to inactive results. Activity calls are given as the source filed them.

Among the test systems are NCI-H23 lung; NCI-H226 lung; NCI-H322M lung; HOP-62 NSCLC; NCI-H460 lung; HOP-92 NSCLC; NCI-H522 lung; A549/ATCC NSCLC; 786-0 renal; COLO 205 colon.
Test in all cases: NCI-60 one-dose screen, 48 h (100 = growth as untreated, 0 = no growth, -100 = all killed)
Conditions in all cases: 10 µM unless noted

On to `O=C(/C=C/c1cccc(Cl)c1)c1ccc(O)c(CN2CCN(c3cc4c(cc3F)c(=O)c(C(=O)O)cn4C3CC3)CC2)c1`, for which the growth with NCI-H23 lung is 56.4%; in the assay on NCI-H226 lung, 62%; with NCI-H322M lung it was 37.8%; in the assay with HOP-62 NSCLC, 37.2%; in the assay on NCI-H460 lung it was 44%; in the assay with HOP-92 NSCLC, 21.8%. The growth was 17.3% with NCI-H522 lung, 25.8% with A549/ATCC NSCLC, 33.6% in the assay on 786-0 renal and 136% in the assay with COLO 205 colon.
Regarding `COc1ccc(-n2nc(C)c3c(Nc4ccc(NC(=O)Nc5ccc(Cl)c(C(F)(F)F)c5)cc4)ncnc32)cc1`, the growth is -7.74% (active) in the assay on NCI-H23 lung; 10.7% in the assay with NCI-H226 lung; 9.35% (active) in the assay on NCI-H322M lung; -15.3% (active) with HOP-62 NSCLC; 0.651% (active) in the assay on NCI-H460 lung; -18.9% (active) in the assay with HOP-92 NSCLC. Moreover, the growth is -18.4% (active) in the assay on NCI-H522 lung, 6.97% (active) with A549/ATCC NSCLC, -25.5% (active) with 786-0 renal and -23.6% (active) with COLO 205 colon.
With `N#Cc1nnn(-c2ccc(S(N)(=O)=O)cc2)c1NCC(=O)c1ccccc1`, the growth is 98% with NCI-H23 lung; 88.2% in the assay on NCI-H226 lung; 91.2% in the assay with NCI-H322M lung; 91.7% in the assay on HOP-62 NSCLC; 101% with NCI-H460 lung; 86.6% in the assay on HOP-92 NSCLC. Moreover, the growth in the assay on NCI-H522 lung was 83.9%; in the assay with A549/ATCC NSCLC, 93.3%; in the assay on 786-0 renal, 102%; in the assay with COLO 205 colon, 104%.
As for `CSc1nc(NCCN2CCOCC2)c(C#N)c(-c2cccc([N+](=O)[O-])c2)n1`, the growth in the assay on NCI-H23 lung was 97.1%; with NCI-H226 lung, 106%; in the assay with NCI-H322M lung it was 92.9%; with HOP-62 NSCLC it was 89.4%; in the assay with NCI-H460 lung, 100%; with HOP-92 NSCLC it was 101%. Also, the growth in the assay on NCI-H522 lung is 85.7%; with A549/ATCC NSCLC, 99.5%; with 786-0 renal, 101%; with COLO 205 colon, 111%.
In the case of `c1ccc(Cn2cc(-c3nc4ccccc4s3)c3cccnc32)cc1`, the growth with NCI-H23 lung is 96.6%; in the assay on NCI-H226 lung, 92.4%; in the assay with NCI-H322M lung, 101%; in the assay on HOP-62 NSCLC, 96.1%; in the assay with NCI-H460 lung, 102%; with HOP-92 NSCLC it was 98.3%. For the same compound, the growth in the assay with NCI-H522 lung was 87.9%; with A549/ATCC NSCLC, 104%; in the assay on 786-0 renal, 104%; in the assay with COLO 205 colon, 118%.
On to `O=C1c2ccccc2C(=O)c2c1ccc1[nH]c(-c3cccs3)nc21`, for which the growth was 84.5% with NCI-H23 lung; 91.9% in the assay with NCI-H226 lung; 60.9% in the assay on NCI-H322M lung; 102% in the assay on HOP-62 NSCLC; 73.7% in the assay on NCI-H460 lung; 80.8% in the assay with HOP-92 NSCLC. Also, the growth in the assay on NCI-H522 lung was 78.9%; in the assay on A549/ATCC NSCLC, 66.7%; in the assay with 786-0 renal, 99.9%; in the assay with COLO 205 colon, 103%.
Take `Nc1nc2ccc3[nH]ncc3c2c2c1CCCC2`: the growth with NCI-H23 lung was -19% (active); in the assay on NCI-H226 lung it was 6.29% (active); in the assay with NCI-H322M lung, 2.32% (active); with HOP-62 NSCLC, 2.81% (active); in the assay on NCI-H460 lung it was 2.07% (active); with HOP-92 NSCLC, -12.6% (active). The growth was -1.98% (active) in the assay on NCI-H522 lung, 8.61% (active) in the assay with A549/ATCC NSCLC, 6.18% (active) in the assay with 786-0 renal and -19% (active) in the assay on COLO 205 colon.
Regarding `C=CC(=O)Nc1cccc(-c2nc(SC)nc(NCCN3CCOCC3)c2C#N)c1`, the growth in the assay on NCI-H23 lung is 92.5%; in the assay with NCI-H226 lung it was 97.1%; in the assay with NCI-H322M lung, 94.2%; with HOP-62 NSCLC, 99.9%; with NCI-H460 lung it was 101%; in the assay with HOP-92 NSCLC it was 76.1%. Also, the growth in the assay with NCI-H522 lung was 76%; in the assay with A549/ATCC NSCLC, 101%; in the assay with 786-0 renal, 87.5%; in the assay with COLO 205 colon, 114%.
For the compound `COc1ccc(C2CC(c3ccc(Cl)cc3)=NN2/C=C2\SC(=S)N(NC(=O)Cc3ccccc3Nc3c(Cl)cccc3Cl)C2=O)cc1` (stereo not given), the growth in the assay with NCI-H23 lung is 80.1%; in the assay on NCI-H226 lung it was 68.8%; with NCI-H322M lung, 85%; in the assay with HOP-62 NSCLC, 79.1%; in the assay on NCI-H460 lung, 81.8%; with HOP-92 NSCLC it was -2.84% (active). The growth was 65.7% in the assay with NCI-H522 lung, 57.8% in the assay with A549/ATCC NSCLC, -55.2% (active) in the assay on 786-0 renal and 30% in the assay with COLO 205 colon.
As for `COc1cc(-c2nn(-c3ccc(C(=O)O)cc3)cc2C(=O)O)ccc1O`, the growth in the assay with NCI-H23 lung was 63%; in the assay with NCI-H226 lung it was 102%; in the assay on NCI-H322M lung, 98.5%; in the assay on HOP-62 NSCLC it was 61.6%; in the assay with NCI-H460 lung it was 61.9%; in the assay with HOP-92 NSCLC it was 58.8%. For the same compound, the growth in the assay on NCI-H522 lung is 12%; in the assay on A549/ATCC NSCLC, 78.2%; with 786-0 renal, 78.3%; in the assay with COLO 205 colon, 113%.
Turning to `CC1=C(O)C(=O)C(C(C#N)(C#N)C(C#N)C#N)C1` (stereo not given), the growth is 92.4% with NCI-H23 lung; 96.4% with NCI-H226 lung; 85.8% in the assay with NCI-H322M lung; 108% with HOP-62 NSCLC; 102% with NCI-H460 lung; 112% in the assay on HOP-92 NSCLC. Besides, the growth was 85.8% in the assay with NCI-H522 lung, 101% in the assay on A549/ATCC NSCLC, 106% with 786-0 renal and 105% in the assay on COLO 205 colon.
For the compound `COc1cccc(/C=N/NC(=O)c2ccccc2Nc2ccnc(C(F)(F)F)c2)c1O`, the growth in the assay on NCI-H23 lung was 30.8%; in the assay on NCI-H226 lung, -20.2% (active); in the assay with NCI-H322M lung, 17.4%; in the assay on HOP-62 NSCLC, -6.28% (active); in the assay on NCI-H460 lung, -6.96% (active); with HOP-92 NSCLC, 29.4%. For the same compound, the growth was 18.6% in the assay with NCI-H522 lung, 14.3% with A549/ATCC NSCLC, -2.01% (active) in the assay on 786-0 renal and 2.9% (active) in the assay with COLO 205 colon.
On to `CC(=O)NCC1c2c(n(C)c3c(Cl)c(Cl)ccc23)C(=O)NC1(C)C` (stereo not given), for which the growth in the assay on NCI-H23 lung was 90.3%; in the assay with NCI-H226 lung, 97.1%; in the assay with NCI-H322M lung it was 91.9%; in the assay on HOP-62 NSCLC, 88.2%; with NCI-H460 lung, 96.6%; in the assay with HOP-92 NSCLC it was 90.6%. In addition, the growth with NCI-H522 lung was 92.8%; with A549/ATCC NSCLC it was 94.4%; in the assay on 786-0 renal, 100%; in the assay with COLO 205 colon it was 113%.
For `COc1cc2nc(N3CCCC3)nc(NCc3ccccc3)c2cc1OC`, the growth in the assay on NCI-H23 lung is 82.3%; in the assay with NCI-H226 lung, 90%; in the assay on NCI-H322M lung, 79.7%; with HOP-62 NSCLC, 86.8%; with NCI-H460 lung it was 79.2%; in the assay with HOP-92 NSCLC it was 61.4%. Moreover, the growth in the assay on NCI-H522 lung is 73.1%; in the assay on A549/ATCC NSCLC it was 76%; with 786-0 renal, 78.6%; in the assay on COLO 205 colon, -20.7% (active).
